# Results filed as inconclusive are left out. Where a call stands in place of a potency, no number is given. Calls of active or inactive are those of the source. Unless noted, calls follow the shape of the dose curve; as a rule, active = well fitted curve in the direction sought with a large enough effect; inconclusive = small, poorly fitted or top-dose-only effect, or another doubt; inactive = no such curve, though single readings can be large; an effect the other way counts as inactive or inconclusive.
# Assays:
# [1] = biological target: Voltage-gated inwardly rectifying potassium channel KCNH2 (Homo sapiens) (UniProt Q12809); test: qHTS Assay for Small Molecule Inhibitors of the Human hERG Channel Activity (AID 588834);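 also: lower thallium flux fluorescence means stronger hERG block; nearly all actives have a fitted effect of over 50% in size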; also: potency is read from the fitted curve at half-maximal effect
# Sequence of Voltage-gated inwardly rectifying potassium channel KCNH2 (Homo sapiens) (Q12809 whole entry, looked up): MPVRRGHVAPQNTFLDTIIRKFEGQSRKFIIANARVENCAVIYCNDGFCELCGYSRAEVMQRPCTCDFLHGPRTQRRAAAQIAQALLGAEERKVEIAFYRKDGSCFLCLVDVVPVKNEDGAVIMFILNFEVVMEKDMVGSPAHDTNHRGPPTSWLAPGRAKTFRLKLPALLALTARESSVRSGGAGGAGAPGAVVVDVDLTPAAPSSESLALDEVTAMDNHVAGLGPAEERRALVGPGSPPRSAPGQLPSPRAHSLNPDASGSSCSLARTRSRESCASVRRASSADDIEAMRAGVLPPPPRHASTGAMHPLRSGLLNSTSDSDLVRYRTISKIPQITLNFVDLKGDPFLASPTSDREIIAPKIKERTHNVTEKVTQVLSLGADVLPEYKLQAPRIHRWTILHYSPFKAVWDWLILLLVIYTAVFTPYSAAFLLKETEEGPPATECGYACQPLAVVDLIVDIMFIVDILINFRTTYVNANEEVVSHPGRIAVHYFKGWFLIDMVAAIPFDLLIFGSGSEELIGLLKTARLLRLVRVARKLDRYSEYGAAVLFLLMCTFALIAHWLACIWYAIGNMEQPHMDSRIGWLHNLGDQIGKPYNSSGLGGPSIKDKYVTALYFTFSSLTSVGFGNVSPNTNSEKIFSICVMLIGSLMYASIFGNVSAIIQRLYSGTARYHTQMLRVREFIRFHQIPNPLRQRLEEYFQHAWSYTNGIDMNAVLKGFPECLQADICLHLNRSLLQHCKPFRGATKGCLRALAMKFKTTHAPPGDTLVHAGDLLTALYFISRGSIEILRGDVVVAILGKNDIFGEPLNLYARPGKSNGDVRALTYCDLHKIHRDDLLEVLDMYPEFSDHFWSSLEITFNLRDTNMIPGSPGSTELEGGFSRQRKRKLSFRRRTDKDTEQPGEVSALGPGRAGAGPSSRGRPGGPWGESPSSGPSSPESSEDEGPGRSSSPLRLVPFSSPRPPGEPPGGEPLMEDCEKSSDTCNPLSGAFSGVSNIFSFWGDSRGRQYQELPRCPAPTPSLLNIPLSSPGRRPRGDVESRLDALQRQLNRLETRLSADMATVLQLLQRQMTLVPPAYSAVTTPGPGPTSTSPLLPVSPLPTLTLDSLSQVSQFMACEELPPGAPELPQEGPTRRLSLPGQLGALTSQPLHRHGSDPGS
# Outline: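 Step 1: BacMam hERG transduction of U2OS, 4 hrs RT. Step 2: overnight 37 °C, plate 2000 cells/well, 4 hr. Step 3: FluxOR load, compound 10 min, stimulate, read fluorescence.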
# [2] = qHTS of Trypanosoma Brucei Inhibitors: LOPAC Validation (AID 624147); also: potency is read from the fitted curve at half-maximal effect
# Outline: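 Activity of T. brucei pyruvate kinase was followed by Kinase-Glo Plus luminescence after the enzyme reacted 45 min at room temperature with 130 uM ADP (final) and substrate. Test compounds were added before ADP at multiple concentrations.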
# [3] = biological target: Glucagon-like peptide 1 receptor (Homo sapiens) (UniProt P43220); test: qHTS of GLP-1 Receptor Agonists: LOPAC Validation (AID 624148);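 also: higher luminescence signal means agonism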
# Sequence of Glucagon-like peptide 1 receptor (Homo sapiens) (P43220 whole entry, looked up): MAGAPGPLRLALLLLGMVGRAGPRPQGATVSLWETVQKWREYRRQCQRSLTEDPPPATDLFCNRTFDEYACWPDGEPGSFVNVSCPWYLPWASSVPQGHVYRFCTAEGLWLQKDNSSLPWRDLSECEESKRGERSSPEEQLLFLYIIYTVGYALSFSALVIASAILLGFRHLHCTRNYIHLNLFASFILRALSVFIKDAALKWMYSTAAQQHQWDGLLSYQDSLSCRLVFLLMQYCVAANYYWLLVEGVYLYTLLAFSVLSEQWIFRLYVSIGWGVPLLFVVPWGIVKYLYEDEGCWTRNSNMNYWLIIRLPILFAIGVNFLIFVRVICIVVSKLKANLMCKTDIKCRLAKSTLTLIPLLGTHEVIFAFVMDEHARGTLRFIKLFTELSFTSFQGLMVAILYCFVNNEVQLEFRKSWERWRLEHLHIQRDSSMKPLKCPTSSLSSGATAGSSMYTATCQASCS
# Outline: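 HEK293 cells stably co-expressing a cAMP-responsive luciferase reporter and a hypersensitive GLP-1R were plated 12 h at 37 °C and exposed to compounds for 4-6 hr at 37 °C, 5% CO2. Luminescence was read 12 min after adding detection reagent.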
# [4] = biological target: Luciferin 4-monooxygenase (Photinus pyralis) (UniProt P08659); test: Biochemical firefly luciferase enzyme assay for NPC (AID 624030); also: nearly all actives have a fitted effect of over 70% in size; also: potency is read from the fitted curve at half-maximal effect
# Sequence of Luciferin 4-monooxygenase (Photinus pyralis) (P08659 whole entry, looked up): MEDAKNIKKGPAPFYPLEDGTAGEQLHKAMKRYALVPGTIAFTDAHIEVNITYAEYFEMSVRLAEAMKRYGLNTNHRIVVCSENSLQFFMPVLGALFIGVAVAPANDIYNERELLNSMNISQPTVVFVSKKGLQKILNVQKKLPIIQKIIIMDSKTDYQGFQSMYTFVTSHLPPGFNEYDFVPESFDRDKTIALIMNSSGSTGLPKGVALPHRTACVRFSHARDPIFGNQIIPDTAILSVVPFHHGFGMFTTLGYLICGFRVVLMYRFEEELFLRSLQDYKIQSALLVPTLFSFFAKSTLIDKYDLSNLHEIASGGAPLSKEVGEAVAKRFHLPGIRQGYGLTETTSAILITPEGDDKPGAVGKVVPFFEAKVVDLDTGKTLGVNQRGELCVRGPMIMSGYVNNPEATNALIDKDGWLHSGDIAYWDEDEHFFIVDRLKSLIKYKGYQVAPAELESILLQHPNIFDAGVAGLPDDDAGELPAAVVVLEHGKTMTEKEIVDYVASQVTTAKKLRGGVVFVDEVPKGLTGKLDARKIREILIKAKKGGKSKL
# Outline: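 Counter-screen for direct inhibition of the luciferase enzyme by approved-drug library compounds, run at 10 nM enzyme in 50 mM Tris acetate (final). Luminescence was read within 5 min of enzyme-buffer addition and normalized to PTC124 versus DMSO (0%).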
# [5] = S16 Schwann cell viability assay (CellTiter-Glo assay) (AID 624031); also: nearly all actives have a fitted effect of over 70% in size; also: potency is read from the fitted curve at half-maximal effect
# Outline: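 Counter-screen for cytotoxicity: parental S16 rat Schwann cells lacking the PMP22 reporters, treated 24 h with compound, viability from cellular ATP by CellTiter-Glo luminescence, normalized to DMSO (0%) and no-cell wells.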
# [6] = S16 Schwann cell PMP22 intronic element firefly luciferase assay (AID 624032); also: nearly all actives have a fitted effect of over 30% in size; also: potency is read from the fitted curve at half-maximal effect
# Outline: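 Rat S16 Schwann cells stably carrying a PMP22 intronic element-driven Fluc reporter were seeded overnight, then exposed to compounds for 24 h at 37 °C. Luminescence was normalized to PTC124 (positive control) and DMSO (0% activity).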
# [7] = S16 Schwann cell PMP22 intronic element beta-lactamase assay (AID 624044; calls by dose curve; also: nearly all actives have a fitted effect of over 15% in size)
# Outline: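 Beta-lactamase reporter under a PMP22 intronic regulatory element in stable S16 rat Schwann cells; 24 h compound exposure. 460 nm blue signal normalized between DMSO (0%) and potassium clavulanate, with 535 nm FRET tracking viability; curves classed by r2 and response.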
# [8] = biological target: Glutaminase kidney isoform, mitochondrial (Homo sapiens) (UniProt O94925); test: qHTS for Inhibitors of Glutaminase (GLS): LOPAC Validation (AID 624146); also: nearly all actives have a fitted effect of over 60% in size; also: potency is read from the fitted curve at half-maximal effect
# Sequence of Glutaminase kidney isoform, mitochondrial (Homo sapiens) (O94925 whole entry, looked up, canonical isoform): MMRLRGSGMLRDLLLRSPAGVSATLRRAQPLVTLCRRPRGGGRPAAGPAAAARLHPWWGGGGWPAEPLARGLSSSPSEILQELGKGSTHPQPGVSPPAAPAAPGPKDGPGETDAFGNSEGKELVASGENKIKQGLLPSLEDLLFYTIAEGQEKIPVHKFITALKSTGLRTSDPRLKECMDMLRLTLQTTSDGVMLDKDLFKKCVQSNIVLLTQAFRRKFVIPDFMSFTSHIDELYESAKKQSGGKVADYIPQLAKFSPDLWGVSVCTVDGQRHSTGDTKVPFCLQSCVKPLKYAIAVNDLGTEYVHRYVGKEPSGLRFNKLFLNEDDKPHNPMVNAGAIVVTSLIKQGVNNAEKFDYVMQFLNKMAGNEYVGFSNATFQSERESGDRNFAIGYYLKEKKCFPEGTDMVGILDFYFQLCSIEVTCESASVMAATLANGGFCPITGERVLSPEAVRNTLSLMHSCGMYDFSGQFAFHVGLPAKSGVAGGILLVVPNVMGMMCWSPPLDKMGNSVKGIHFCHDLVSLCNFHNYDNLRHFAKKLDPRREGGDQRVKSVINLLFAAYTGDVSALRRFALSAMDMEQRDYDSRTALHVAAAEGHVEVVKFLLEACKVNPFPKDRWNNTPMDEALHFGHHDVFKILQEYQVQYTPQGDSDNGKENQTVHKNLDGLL
# Outline: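 Read-out is an Amplex red fluorescence increase coupled through glutamate oxidase and HRP, measured before and after 30 min room-temperature incubation. hKGA is in 45 mM KH2PO4 (pH 8.2) with 0.02% Tween-20; glutamine added as 1mM solution.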
smiles,measurement,setting,value
O=Nc1c(-c2c(O)[nH]c3cc(Br)ccc23)[nH]c2ccccc12,Potency,[1],11.2 µM (active)
same,Potency,[2],inactive
same,outcome,[3],inactive
Cc1cccc(C#Cc2ccccc2)n1,Potency,[1],inactive
same,Potency,[2],inactive
same,outcome,[3],inactive
CC1=C(C(=O)O)N2C(=O)[C@@H](NC(=O)[C@H](N)C3=CCC=CC3)[C@H]2SC1,Potency,[4],inactive
O=C1CCc2ccc(OCCCCN3CCN(c4cccc(Cl)c4Cl)CC3)cc2N1,Potency,[4],inactive
same,Potency,[5],32.2 µM (active)
same,Potency,[6],22.8 µM (active)
same,Potency,[7],inactive
Cc1ccc(NC(=O)c2ccc(CN3CCN(C)CC3)cc2)cc1Nc1nccc(-c2cccnc2)n1,Potency,[4],12.8 µM (active)
same,Potency,[6],inactive
Cc1nc(-c2ccc(OCC(C)C)c(C#N)c2)sc1C(=O)O,Potency,[4],0.0361 µM (active)
CN(C)CCCC1(c2ccc(F)cc2)OCc2cc(C#N)ccc21 (centres undefined),Potency,[8],inactive
same,Potency,[2],inactive
same,outcome,[3],inactive
Nc1nc(N)c(N=O)c(OCC2CCCCC2)n1,Potency,[8],inactive
same,Potency,[2],inactive
same,outcome,[3],inactive
C[C@H](Cc1ccc(O)c(O)c1)[C@@H](C)Cc1ccc(O)c(O)c1,Potency,[8],0.631 µM (active)
same,Potency,[2],12 µM (active)
same,outcome,[3],inactive
CCOC(=O)C(C)Oc1cccc2c(=O)n(CC(=O)Nc3ccc4c(c3)OCCO4)ccc12 (centres undefined),Potency,[8],inactive
same,Potency,[2],inactive
same,outcome,[3],inactive
CC(C)c1nc(CN(C)C(=O)N[C@H](C(=O)N[C@@H](Cc2ccccc2)C[C@H](O)[C@H](Cc2ccccc2)NC(=O)OCc2cncs2)C(C)C)cs1,Potency,[4],inactive
COc1ccccc1N1CCN(CCN(C(=O)C2CCCCC2)c2ccccn2)CC1,Potency,[8],inactive
same,Potency,[2],inactive
same,outcome,[3],inactive
COc1cc2c(cc1OC)C1CC(=O)C(CC(C)C)CN1CC2 (centres undefined),Potency,[4],inactive
same,Potency,[5],inactive
same,Potency,[2],inactive
same,outcome,[3],inactive
COc1cc(C(C)=O)ccc1OCCCN1CCC(c2noc3cc(F)ccc23)CC1,Potency,[4],inactive
CCC1=C(C)CN(C(=O)NCCc2ccc(S(=O)(=O)NC(=O)NC3CCC(C)CC3)cc2)C1=O (centres undefined),Potency,[4],inactive
same,Potency,[5],inactive
same,Potency,[6],32.2 µM (active)
same,Potency,[7],inactive

# Reference: PubChem BioAssay (NCATS)
